# D1 allo mod: allosterically modulates the human D1 dopamine receptor; B-score at 10 µM; P21728; AID 641; HEK293 D1, CRE-luciferase, dopamine EC30 potentiation; actives deviate in either direction; 5.9% of 58,000 active;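 active = luminescence count or its row- and column-corrected plate score outside the 99.7% band of the plate's sample wells, on either side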
# M1 ag: M1 muscarinic receptor agonism | AID 626 | 3% of 64,000 active | CHO-M1 cells, Fluo-4 calcium fluorescence, agonist mode; stronger effect = higher value | B-score at 10 µM;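 active = fluorescence rise, raw or as B-score row- and column-corrected plate score, outside the 99.7% band of its plate's samples, either direction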
# mHtt clearance: compounds clearing mutant huntingtin protein; HeLa Exon1htt(103Q)mCFP, aggregate imaging; zero = plate's median compound well; inhibition, % at 1.5 µM; 0.42% of 47,000 active;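 active = inhibition of aggregate fluorescence above about 70%, also judged a hit by eye on the cell image, limit read from the data, passing the limit was not always enough; inconclusive = no rule stated for this call; inactive = not judged a hit on image review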;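 note: cells exposed to compound for three days before fixation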
# M1 antagonist: blocks the rat M1 muscarinic receptor response to acetylcholine; P08482; CHO-M1 cells, Fluo-4 calcium, ACh EC80 antagonist mode; stronger effect = lower value; B-score at 10 µM; 3.4% of 64,000 active; AID 628;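 active = calcium fluorescence response, raw or row-and-column corrected B-score, differing from the plate sample mean either way at a set confidence level, mostly lower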
# Target sequence (P08482 whole entry, looked up): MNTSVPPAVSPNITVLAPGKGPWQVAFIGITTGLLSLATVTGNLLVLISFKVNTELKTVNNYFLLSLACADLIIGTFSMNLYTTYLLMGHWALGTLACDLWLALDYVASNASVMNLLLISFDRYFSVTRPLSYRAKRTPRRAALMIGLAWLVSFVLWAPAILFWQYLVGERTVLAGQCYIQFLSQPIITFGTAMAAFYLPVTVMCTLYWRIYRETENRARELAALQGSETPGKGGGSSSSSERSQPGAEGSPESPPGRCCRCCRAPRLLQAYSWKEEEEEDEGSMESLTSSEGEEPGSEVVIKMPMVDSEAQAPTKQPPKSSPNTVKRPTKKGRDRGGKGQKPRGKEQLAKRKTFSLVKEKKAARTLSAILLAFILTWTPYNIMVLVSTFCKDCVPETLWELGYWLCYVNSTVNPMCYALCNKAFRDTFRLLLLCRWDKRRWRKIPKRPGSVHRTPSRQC
# * = called active by the depositor; ? = inconclusive; . = no result shown. The list is not random: actives were taken first. Their share in the collection is about 9.1%.
SMILES,D1 allo mod,M1 ag,mHtt clearance,M1 antagonist
Cc1ccc(S(=O)(=O)NC(CC(=O)O)c2ccccc2)c(C)c1 (configuration not stated),-0.196,0.12,13.4,0.603
O=C1CCc2nc3sc4c(c3c(=O)n2N1)CCCC4,-0.045,0.77,84.0*,0.0682
CCCCNC(=O)CN1C(=O)NC2(CCCc3ccccc32)C1=O (configuration not stated),.,.,0.7,.
O=C(Cc1ccc2cccnc2c1)c1ccc(O)cc1O,-0.143,-1.85,1.4,-0.291
COc1ccc(-n2nnc3c(SCC(=O)N4CCCc5ccccc54)ncnc32)cc1,-1.61,1.2,.,0.379
CCn1nc(C(=O)OCC(=O)c2c[nH]c3ccccc23)c2ccccc2c1=O,-3.19*,6.09*,.,-1.26
CS(=O)(=O)N(CCc1ccccc1)CC(=O)N1CCc2ccccc2C1,-0.281,0.332,.,-0.273
COC(=O)n1c(=O)oc2cc(S(=O)(=O)N3CCCCC3)ccc21,-6.83*,-0.665,.,-0.96
Clc1ccc(-c2nnc(SCc3ccon3)o2)c(Cl)c1,-4.7*,-0.0801,-70.7,0.388
Cc1ccc(N2C(=O)c3ccccc3C2O)nc1 (configuration not stated),-6.69*,1.56,.,0.477
O=C(CSc1nnc(-c2ccc(Cl)s2)o1)N1CCCc2ccccc21,-2.65*,.,.,.
CC1(C)CN=C(N2CCN(C3=NCC(C)(C)S3)CC2)S1,1.52,0.925,.,-6.3*
Cc1cc(C)c2c(=O)[nH]n(C3CC(C)N(C)CC3C)c2n1 (configuration not stated),-1.93*,1.34,.,-0.775
CCCn1c2ccccc2c2nnc(SCC(=O)Nc3nnc(CC(=O)OCC)s3)nc21,.,.,-44.0,.
CC(C)Oc1ccc(-c2nn(-c3ccccc3)cc2/C=c2\sc3ncnn3c2=O)cc1,-0.203,32.9*,-12.6,-0.799
Nc1nc(-c2nc3ccccc3[nH]2)cs1,-2.76*,-0.23,.,0.239
O=C1C(=O)N(CCCn2ccnc2)C(c2cccnc2)/C1=C(/O)c1ccc(Br)cc1 (configuration not stated),-0.638,-0.102,.,0.0719
CN(C)CCNc1oc(COc2ccc(Cl)cc2)nc1C#N,-1.03,-0.526,52.8,0.189
O=C(CSc1nnc(COc2cccc3cccnc23)o1)N1CCc2ccccc21,0.269,1.13,24.9,1.11
CS(=O)(=O)N1CCN(c2nnc(-c3ccccc3)c3ccccc23)CC1,0.304,1.04,.,-0.55
Cc1ccc(N2C(=O)c3ccccc3C2Nc2ccccc2F)nc1 (configuration not stated),0.735,0.529,12.6,0.999
CCCCNC(=S)Nc1ccccc1F,.,.,-14.3,.
COC(=O)c1sc(NC(=O)C2CCCCC2C(=O)O)c(C(=O)OC)c1C (configuration not stated),-0.966,-0.00422,.,0.444
CC1CCCCN1CCNC(=O)CN1C(=O)COc2ccccc21 (configuration not stated),-3.51*,0.187,46.3,-0.704
COc1ccc(Cn2c(CCC(=O)NCc3ccco3)nc3cccnc32)cc1,1.2,0.984,-2.2,0.429
SMILES,D1 allo mod,M1 ag,mHtt clearance,M1 antagonist
CN1C(=O)CC(N2CCN(C(=O)CN3CCCC3)CC2)C1=O (configuration not stated),-2.75*,.,.,.
Cc1cccn2c(=O)c3cc(C#N)c(=NC(=O)c4ccccc4)n(Cc4ccco4)c3nc12,.,19.3*,.,-0.725
COc1ccc(-c2cc3nc4n(c(=O)c3s2)CCC4)cc1,-5.88*,-1.22,.,0.632
COc1ccc(S(=O)(=O)N(n2c(C)nnc2-n2nc(C)cc2C)S(=O)(=O)c2ccc(OC)cc2)cc1,.,.,-43.7,.
COC(=O)c1ccc2c(=O)n3c(nc2c1)SCC(c1ccccc1)=N3,-0.262,-1.49,-16.3,0.0187
Cn1c(=O)n(CCc2ccccc2)c(=O)c2c1nc1n2CCCN1c1ccc(F)cc1,.,0.823,.,0.682
CCOC(=O)N1CCN(C(=O)c2oc3ccc(S(=O)(=O)N4CCOCC4)cc3c2C)CC1,.,0.171,.,-0.274
COc1ccccc1C(=O)C1Nc2ccccc2-c2nnc(SC)nc2O1 (configuration not stated),0.0365,-0.697,-3.3,0.2
CCN(C(=O)c1cccc(F)c1)c1ccccc1C,.,0.0343,-23.8,-0.0925
O=C(Nc1nnc(/N=C/c2ccco2)s1)c1ccc(F)cc1,-0.689,0.0408,70.6*,-0.447
CCC(=O)n1nc(-c2ccccc2)nc1NCc1ccccc1,0.58,0.398,.,-0.0456
Cn1c(=O)c2c(nc(SCCN3CCOCC3)n2Cc2ccccc2Cl)n(C)c1=O,-0.268,-0.782,.,0.147
CCN(CCNC(=O)c1cc(C)nn1-c1ccccc1)c1ccccc1,-0.297,-0.433,.,-0.0262
Cc1ccc(S(=O)(=O)NCCCCCC(=O)N(C)C)cc1,-4.28*,-0.217,25.9,-0.818
O=C(CCSc1nnc(-c2ccco2)o1)Nc1ccc(Cl)cc1,0.458,-1.3,.,-0.43
c1ccc(OCCSc2nnc3sc4ccccc4n23)cc1,-6.03*,-0.486,21.8,-0.548
OC1CCN(c2c3c(nc4cc(-c5ccc(F)cc5)nn24)CCC3)CC1,.,.,-14.7,.

# Bioassay records: PubChem, several laboratories
